What all share (assay): DAPPL (digital affinity profiling via proximity ligation, sequencing); 10 mM Tris-HCl pH 7.5, 50 mM NaCl, 1 mM DTT, 4% glycerol, room temperature, 30 min; GST-TFs on glutathione beads, 16-mer random dsDNA library, 0.1% formaldehyde crosslink after washing; high values mean tight binding
In one assay the target is T1, FLI1 (Homo sapiens, UniProt Q01543 1-452).
T1 sequence: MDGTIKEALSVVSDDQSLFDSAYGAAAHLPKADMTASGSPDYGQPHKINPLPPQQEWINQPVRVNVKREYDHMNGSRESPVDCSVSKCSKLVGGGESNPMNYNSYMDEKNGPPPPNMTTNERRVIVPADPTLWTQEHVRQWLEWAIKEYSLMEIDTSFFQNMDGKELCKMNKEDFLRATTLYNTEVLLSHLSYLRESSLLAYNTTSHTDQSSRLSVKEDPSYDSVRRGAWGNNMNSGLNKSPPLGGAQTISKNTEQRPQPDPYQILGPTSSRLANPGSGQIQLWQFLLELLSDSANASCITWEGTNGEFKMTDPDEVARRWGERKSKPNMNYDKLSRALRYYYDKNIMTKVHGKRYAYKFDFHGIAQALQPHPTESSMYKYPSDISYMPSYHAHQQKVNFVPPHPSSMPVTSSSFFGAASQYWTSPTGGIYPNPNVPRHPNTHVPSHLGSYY
To be noted: protein: recombinant; tags: N-terminal GST; dsDNA, one strand shown. In short, it runs like this:
(§1)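 Binding signal is given per hexamer as its read frequency for a factor divided by its frequency in the tag-only sample. GST-fused human transcription factors were expressed in yeast, captured on glutathione beads, barcoded with DNA and pooled with that sample, then incubated with 200 nmole of a 16-mer random double-stranded DNA library in Tris/NaCl/DTT/glycerol buffer for 30 min at room temperature. The pools were then washed, crosslinked, proximity-ligated, amplified by PCR and sequenced on an Illumina NextSeq500.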

The next assay addresses T2, ELK1 (Homo sapiens, UniProt P19419 1-428).
T2 sequence: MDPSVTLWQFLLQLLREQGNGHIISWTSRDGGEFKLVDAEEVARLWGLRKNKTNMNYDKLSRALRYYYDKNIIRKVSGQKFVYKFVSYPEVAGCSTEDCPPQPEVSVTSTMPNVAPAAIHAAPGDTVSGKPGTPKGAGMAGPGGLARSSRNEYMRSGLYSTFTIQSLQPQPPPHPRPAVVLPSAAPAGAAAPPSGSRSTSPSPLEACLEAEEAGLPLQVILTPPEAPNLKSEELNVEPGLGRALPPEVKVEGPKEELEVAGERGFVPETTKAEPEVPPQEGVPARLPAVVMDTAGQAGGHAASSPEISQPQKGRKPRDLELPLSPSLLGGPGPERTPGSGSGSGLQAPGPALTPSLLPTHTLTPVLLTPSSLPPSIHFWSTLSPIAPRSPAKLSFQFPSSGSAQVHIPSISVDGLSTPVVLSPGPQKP
The settings on record: protein: recombinant; tags: N-terminal GST; dsDNA, one strand shown. The essentials:
as §1

A further assay has as its target T3, GABPA (Homo sapiens, UniProt Q06546 1-454).
T3 sequence: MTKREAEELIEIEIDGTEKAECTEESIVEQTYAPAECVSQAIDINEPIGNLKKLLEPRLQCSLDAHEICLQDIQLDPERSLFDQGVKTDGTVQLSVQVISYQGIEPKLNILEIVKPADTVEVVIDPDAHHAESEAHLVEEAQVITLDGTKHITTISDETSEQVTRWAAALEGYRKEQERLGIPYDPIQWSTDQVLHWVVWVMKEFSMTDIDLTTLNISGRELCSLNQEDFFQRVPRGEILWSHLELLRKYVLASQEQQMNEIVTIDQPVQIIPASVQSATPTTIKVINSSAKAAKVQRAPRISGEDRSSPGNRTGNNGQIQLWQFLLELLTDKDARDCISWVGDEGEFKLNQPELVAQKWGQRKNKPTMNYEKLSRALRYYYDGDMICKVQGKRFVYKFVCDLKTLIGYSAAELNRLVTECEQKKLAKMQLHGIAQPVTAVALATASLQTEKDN
To be noted: protein: recombinant; tags: N-terminal GST; dsDNA, one strand shown. The essentials: as §1

The target in a further assay is T4, ERG (Homo sapiens, UniProt P11308 1-479).
T4 sequence: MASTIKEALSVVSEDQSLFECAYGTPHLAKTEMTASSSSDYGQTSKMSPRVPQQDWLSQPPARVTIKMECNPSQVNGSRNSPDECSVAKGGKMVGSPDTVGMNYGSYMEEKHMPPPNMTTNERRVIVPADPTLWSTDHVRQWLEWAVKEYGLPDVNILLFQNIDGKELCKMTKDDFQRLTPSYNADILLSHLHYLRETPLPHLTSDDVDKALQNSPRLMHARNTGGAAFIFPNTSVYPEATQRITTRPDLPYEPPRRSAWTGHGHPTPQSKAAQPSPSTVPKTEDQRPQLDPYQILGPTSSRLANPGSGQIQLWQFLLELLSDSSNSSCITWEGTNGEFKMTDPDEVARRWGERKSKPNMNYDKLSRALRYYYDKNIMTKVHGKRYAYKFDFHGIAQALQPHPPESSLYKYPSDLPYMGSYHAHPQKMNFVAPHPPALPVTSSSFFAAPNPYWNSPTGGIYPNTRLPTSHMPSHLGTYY
The settings on record: protein: recombinant; tags: N-terminal GST; dsDNA, one strand shown. The essentials: as §1

The next assay has as its target ELF1 (Homo sapiens, UniProt P32519 1-619). The settings on record: protein: recombinant; tags: N-terminal GST; dsDNA, one strand shown. In short, it runs like this:
as §1

For another assay, the target named is T5, EHF (Homo sapiens, UniProt Q9NZC4 1-300).
T5 sequence: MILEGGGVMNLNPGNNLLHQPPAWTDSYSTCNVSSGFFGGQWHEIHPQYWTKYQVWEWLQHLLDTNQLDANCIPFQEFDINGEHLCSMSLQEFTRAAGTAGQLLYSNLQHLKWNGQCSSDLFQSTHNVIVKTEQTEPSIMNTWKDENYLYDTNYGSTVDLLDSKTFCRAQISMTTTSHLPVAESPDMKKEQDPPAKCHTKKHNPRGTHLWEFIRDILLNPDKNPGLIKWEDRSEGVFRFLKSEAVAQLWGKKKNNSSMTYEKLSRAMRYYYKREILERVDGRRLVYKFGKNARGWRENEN
To be noted: protein: recombinant; tags: N-terminal GST; dsDNA, one strand shown. In short, it runs like this:
as §1

The target in a further assay is SPI1 (Homo sapiens, UniProt P17947 1-270). The settings on record: protein: recombinant; tags: N-terminal GST; dsDNA, one strand shown. In short, it runs like this:
as §1

The next assay has as its target SPIB (Homo sapiens, UniProt Q01892 1-262). The settings on record: protein: recombinant; tags: N-terminal GST; dsDNA, one strand shown. The essentials: as §1
For another assay, the target named is T6, ELK3 (Homo sapiens, UniProt P41970 1-407).
T6 sequence: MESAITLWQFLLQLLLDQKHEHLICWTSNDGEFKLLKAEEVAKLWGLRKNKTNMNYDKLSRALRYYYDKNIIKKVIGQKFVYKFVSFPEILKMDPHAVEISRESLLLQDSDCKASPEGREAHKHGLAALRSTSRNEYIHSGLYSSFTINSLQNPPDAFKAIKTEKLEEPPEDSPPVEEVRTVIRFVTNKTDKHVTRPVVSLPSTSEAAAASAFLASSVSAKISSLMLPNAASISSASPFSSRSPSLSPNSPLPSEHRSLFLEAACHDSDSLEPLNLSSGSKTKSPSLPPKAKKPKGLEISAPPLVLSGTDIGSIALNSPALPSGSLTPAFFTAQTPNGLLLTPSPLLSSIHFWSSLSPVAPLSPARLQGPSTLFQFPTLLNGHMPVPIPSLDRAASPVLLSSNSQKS
To be noted: protein: recombinant; tags: N-terminal GST; dsDNA, one strand shown. The essentials: as §1

The target of another assay is T7, FEV (Homo sapiens, UniProt Q99581 1-238).
T7 sequence: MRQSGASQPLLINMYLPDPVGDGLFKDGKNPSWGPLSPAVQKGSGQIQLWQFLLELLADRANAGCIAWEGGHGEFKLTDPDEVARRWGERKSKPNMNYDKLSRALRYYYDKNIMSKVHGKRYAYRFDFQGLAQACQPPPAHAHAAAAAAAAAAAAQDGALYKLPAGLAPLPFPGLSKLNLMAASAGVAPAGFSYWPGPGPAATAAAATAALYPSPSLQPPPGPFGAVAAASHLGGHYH
To be noted: protein: recombinant; tags: N-terminal GST; dsDNA, one strand shown. The essentials:
as §1

In another assay the target is ETV5 (Homo sapiens, UniProt P41161 1-510). To be noted: protein: recombinant; tags: N-terminal GST; dsDNA, one strand shown. The essentials:
as §1

In the next assay the target is HSF1 (Homo sapiens, UniProt Q00613 1-529). To be noted: protein: recombinant; tags: N-terminal GST; chain copies: 3; dsDNA, one strand shown. The essentials: as §1
The target in another assay is T8, SPIC (Homo sapiens, UniProt Q8N5J4 1-248).
T8 sequence: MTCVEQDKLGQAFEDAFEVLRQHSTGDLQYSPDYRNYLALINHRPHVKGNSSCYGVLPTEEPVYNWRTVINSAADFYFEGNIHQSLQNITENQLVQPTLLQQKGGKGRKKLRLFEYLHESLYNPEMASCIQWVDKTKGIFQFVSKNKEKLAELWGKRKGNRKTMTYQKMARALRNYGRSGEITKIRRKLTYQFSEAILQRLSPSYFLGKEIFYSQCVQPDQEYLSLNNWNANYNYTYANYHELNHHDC
To be noted: protein: recombinant; tags: N-terminal GST; dsDNA, one strand shown. In short, it runs like this:
as §1

The target in a further assay is ELF4 (Homo sapiens, UniProt Q99607 1-663). To be noted: protein: recombinant; tags: N-terminal GST; dsDNA, one strand shown. The essentials: as §1
In a further assay the target is T9, ELK4 (Homo sapiens, UniProt P28324-2 1-405).
T9 sequence: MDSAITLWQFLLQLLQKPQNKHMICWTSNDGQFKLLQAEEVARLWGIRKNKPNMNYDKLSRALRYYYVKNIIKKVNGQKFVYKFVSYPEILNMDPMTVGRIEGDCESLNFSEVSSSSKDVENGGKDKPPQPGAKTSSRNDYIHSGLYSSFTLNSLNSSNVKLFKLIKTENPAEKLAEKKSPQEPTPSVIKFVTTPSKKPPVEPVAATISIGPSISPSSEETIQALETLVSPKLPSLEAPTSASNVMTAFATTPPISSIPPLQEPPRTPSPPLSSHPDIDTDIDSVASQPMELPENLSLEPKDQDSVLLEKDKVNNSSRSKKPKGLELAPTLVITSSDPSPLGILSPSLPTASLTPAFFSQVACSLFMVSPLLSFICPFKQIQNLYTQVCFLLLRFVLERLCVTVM
The settings on record: protein: recombinant; tags: N-terminal GST; dsDNA, one strand shown. In short, it runs like this: as §1

In the next assay the target is T10, ETV2 (Homo sapiens, UniProt O00321 1-342).
T10 sequence: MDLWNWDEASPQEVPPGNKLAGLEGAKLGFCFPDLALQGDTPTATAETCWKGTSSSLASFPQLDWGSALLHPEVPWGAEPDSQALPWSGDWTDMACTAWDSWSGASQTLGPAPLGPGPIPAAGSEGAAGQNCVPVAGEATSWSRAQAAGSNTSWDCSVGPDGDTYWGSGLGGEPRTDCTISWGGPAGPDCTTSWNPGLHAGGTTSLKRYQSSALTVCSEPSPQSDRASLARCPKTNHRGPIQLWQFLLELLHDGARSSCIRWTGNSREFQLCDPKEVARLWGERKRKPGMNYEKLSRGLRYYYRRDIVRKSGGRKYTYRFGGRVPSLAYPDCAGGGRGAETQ
The settings on record: protein: recombinant; tags: N-terminal GST; dsDNA, one strand shown. In short, it runs like this:
as §1

In another assay the target is T11, ELF3 (Homo sapiens, UniProt P78545 1-371).
T11 sequence: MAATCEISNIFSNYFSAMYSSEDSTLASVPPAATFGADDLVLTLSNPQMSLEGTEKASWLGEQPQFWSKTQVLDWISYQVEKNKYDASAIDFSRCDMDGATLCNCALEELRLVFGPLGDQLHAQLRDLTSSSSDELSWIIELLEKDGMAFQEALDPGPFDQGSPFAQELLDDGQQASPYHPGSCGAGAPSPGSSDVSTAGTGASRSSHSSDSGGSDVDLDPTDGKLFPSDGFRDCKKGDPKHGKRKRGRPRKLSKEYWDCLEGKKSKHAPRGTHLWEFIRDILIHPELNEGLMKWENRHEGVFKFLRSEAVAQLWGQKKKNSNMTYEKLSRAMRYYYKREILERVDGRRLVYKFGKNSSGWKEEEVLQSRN
The settings on record: protein: recombinant; tags: N-terminal GST; dsDNA, one strand shown. In short, it runs like this:
as §1

The next assay has as its target CRX (Homo sapiens, UniProt O43186 1-299). To be noted: protein: recombinant; tags: N-terminal GST; dsDNA, one strand shown. In short, it runs like this:
as §1

The target of another assay is ETV1 (Homo sapiens, UniProt P50549 1-477). To be noted: protein: recombinant; tags: N-terminal GST; dsDNA, one strand shown. The essentials:
as §1

Chain of ELF4 (Q99607 whole entry): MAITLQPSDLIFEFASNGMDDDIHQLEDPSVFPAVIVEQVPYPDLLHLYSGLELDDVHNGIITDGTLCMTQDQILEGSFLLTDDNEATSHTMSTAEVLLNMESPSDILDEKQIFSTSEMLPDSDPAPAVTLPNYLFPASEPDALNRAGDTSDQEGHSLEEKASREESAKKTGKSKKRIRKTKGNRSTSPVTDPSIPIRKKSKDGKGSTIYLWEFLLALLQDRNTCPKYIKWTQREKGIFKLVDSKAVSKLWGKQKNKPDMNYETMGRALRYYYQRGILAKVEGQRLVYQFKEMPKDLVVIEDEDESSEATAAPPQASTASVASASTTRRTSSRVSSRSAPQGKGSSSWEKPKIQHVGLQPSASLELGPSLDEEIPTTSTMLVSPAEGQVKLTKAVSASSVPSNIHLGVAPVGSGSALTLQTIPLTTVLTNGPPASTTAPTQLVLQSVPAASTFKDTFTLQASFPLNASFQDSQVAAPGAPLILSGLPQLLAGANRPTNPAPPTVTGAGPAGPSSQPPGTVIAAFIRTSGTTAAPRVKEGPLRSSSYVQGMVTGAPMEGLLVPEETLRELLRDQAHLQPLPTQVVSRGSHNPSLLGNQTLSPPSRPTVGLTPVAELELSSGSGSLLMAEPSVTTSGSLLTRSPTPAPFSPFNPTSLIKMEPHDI
Chain of CRX (O43186 whole entry): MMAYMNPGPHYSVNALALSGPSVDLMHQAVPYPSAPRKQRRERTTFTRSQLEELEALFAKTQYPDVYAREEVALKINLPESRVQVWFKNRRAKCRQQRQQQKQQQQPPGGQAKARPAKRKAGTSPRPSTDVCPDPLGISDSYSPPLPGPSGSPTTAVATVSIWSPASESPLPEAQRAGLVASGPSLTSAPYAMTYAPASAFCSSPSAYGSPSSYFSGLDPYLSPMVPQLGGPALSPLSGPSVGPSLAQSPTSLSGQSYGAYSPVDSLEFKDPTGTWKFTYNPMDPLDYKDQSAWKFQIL
Chain of SPIB (Q01892 whole entry): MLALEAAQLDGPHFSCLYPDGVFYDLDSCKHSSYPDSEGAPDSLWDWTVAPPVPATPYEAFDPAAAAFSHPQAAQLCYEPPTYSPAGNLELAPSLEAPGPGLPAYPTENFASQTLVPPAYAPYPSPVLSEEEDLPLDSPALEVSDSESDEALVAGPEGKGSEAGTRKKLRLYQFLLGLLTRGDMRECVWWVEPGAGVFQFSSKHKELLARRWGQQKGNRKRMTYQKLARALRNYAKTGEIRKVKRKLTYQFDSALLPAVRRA
Chain of ELF1 (P32519 whole entry): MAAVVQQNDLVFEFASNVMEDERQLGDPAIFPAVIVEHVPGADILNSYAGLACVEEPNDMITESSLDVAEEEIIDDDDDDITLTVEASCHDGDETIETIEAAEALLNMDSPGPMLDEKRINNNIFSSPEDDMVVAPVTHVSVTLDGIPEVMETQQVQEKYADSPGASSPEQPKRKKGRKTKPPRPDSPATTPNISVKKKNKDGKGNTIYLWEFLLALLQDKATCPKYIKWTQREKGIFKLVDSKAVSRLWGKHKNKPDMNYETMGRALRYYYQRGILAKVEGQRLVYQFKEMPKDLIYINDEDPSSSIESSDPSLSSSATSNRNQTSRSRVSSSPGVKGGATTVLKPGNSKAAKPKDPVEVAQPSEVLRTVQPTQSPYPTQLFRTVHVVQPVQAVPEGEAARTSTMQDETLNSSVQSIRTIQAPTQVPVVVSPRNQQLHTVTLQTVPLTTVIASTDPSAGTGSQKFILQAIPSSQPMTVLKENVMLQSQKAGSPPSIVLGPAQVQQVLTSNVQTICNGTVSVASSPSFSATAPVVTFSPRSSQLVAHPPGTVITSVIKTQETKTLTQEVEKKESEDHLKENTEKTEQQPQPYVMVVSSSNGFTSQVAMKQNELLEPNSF
Chain of ETV1 (P50549 whole entry): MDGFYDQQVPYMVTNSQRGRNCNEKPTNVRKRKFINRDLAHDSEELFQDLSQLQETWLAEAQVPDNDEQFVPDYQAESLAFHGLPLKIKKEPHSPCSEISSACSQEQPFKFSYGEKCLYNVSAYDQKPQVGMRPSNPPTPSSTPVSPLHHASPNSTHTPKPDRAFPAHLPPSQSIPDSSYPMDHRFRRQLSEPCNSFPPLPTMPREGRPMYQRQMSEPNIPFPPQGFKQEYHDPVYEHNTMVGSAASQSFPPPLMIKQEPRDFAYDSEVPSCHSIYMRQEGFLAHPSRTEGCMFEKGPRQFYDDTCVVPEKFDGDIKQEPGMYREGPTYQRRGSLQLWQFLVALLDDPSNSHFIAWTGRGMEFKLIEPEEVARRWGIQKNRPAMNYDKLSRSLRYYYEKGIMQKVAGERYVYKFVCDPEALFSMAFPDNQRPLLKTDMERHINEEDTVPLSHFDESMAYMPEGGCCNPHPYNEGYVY
Chain of HSF1 (Q00613 whole entry): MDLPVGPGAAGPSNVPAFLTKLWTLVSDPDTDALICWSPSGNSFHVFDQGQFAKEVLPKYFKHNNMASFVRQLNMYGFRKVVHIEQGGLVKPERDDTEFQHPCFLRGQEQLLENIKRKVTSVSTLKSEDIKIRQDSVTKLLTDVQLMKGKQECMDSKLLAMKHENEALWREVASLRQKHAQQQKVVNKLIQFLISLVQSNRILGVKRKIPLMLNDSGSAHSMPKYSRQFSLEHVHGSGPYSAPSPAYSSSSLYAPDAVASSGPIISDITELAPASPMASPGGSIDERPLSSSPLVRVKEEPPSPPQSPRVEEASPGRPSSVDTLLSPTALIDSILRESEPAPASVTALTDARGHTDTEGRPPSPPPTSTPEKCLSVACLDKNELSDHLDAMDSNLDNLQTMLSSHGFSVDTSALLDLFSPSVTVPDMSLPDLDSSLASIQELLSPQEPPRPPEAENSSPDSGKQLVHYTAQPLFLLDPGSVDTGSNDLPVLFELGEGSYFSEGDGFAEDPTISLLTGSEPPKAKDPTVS
Chain of ETV5 (P41161 whole entry): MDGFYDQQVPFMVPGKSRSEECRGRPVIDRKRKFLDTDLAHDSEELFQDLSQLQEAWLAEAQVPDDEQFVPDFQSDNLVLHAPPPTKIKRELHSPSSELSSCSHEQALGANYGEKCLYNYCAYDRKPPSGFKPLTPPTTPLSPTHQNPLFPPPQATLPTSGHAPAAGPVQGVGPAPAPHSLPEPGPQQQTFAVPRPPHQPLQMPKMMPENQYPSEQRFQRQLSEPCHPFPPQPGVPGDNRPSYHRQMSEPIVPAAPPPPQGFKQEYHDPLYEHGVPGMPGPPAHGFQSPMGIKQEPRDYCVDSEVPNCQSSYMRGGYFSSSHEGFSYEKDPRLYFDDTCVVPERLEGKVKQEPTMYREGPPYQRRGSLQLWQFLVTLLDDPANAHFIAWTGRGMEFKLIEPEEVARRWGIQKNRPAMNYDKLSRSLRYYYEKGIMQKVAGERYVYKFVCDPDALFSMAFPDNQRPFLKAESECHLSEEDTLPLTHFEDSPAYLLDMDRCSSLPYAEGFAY

Take TTCTTG: the binding signal with FLI1 was 1.42 fold enrichment (6-mer frequency, TF over GST control); with ELK1, 1.46 fold enrichment (6-mer frequency, TF over GST control); with GABPA it was 1.5 fold enrichment (6-mer frequency, TF over GST control); with ERG, 1.38 fold enrichment (6-mer frequency, TF over GST control); with ELF1 it was 1.46 fold enrichment (6-mer frequency, TF over GST control); in the assay with EHF, 1.56 fold enrichment (6-mer frequency, TF over GST control). For the same sequence, the binding signal with SPI1 is 1.45 fold enrichment (6-mer frequency, TF over GST control); with SPIB it was 1.39 fold enrichment (6-mer frequency, TF over GST control); with ELK3, 1.35 fold enrichment (6-mer frequency, TF over GST control); with FEV it was 1.29 fold enrichment (6-mer frequency, TF over GST control); in the assay with ETV5, 1.41 fold enrichment (6-mer frequency, TF over GST control); with HSF1, 1.98 fold enrichment (6-mer frequency, TF over GST control). Also, the binding signal with SPIC is 1.31 fold enrichment (6-mer frequency, TF over GST control); with ELF4, 1.43 fold enrichment (6-mer frequency, TF over GST control); with ELK4 it was 1.34 fold enrichment (6-mer frequency, TF over GST control); in the assay with ETV2 it was 1.18 fold enrichment (6-mer frequency, TF over GST control); with ELF3, 1.46 fold enrichment (6-mer frequency, TF over GST control); with CRX, 1.55 fold enrichment (6-mer frequency, TF over GST control). Besides, the binding signal with ETV1 is 1.47 fold enrichment (6-mer frequency, TF over GST control).

(Values after paper PMC7862700, “An all-to-all approach to the identification of sequence-specific readers for epigenetic DNA modifications on cytosine”.)
